Measurements as given in ChEMBL document CHEMBL4513216, “Probing the Open Global Health Chemical Diversity Library for Multistage-Active Starting Points for Next-Generation Antimalarials” (ACS Infect Dis, 2020).
The campaign covered roughly 69,000 compounds. About 8,600 (12%) showed an effect of 50% or more. The entries come from a sample that favours strong results as a whole.

system: Plasmodium berghei; assay: Screen against P. berghei liver stage (PbLuc), transformed with Luciferase, at 10uM; format: functional, HepG2; details: tested at 10 uM

| SMILES | INHIBITION [%] |
| --- | --- |
| Cc1noc(C)c1CN1CCC[C@]2(C[C@@H](Oc3ccccn3)CO2)C1 | 87 |
| CCc1ccc2nc(C)cc(C(=O)N[C@@H]3C[C@@H](CO)N(C)C3)c2c1 | 22.1 |
| CCOc1cc(/C=C/c2ncc(C(=O)O)s2)cc(Br)c1O | -13.3 |
| Cc1ncc2c(n1)CN(CC1CCCCO1)CC2 (stereo not given) | 3.17 |
| Cc1cnc(N2CCN3C[C@H](OCc4ccccn4)C[C@H]3C2)nc1 | 42.3 |
| O=C(c1cscn1)N1C[C@@H](Oc2cccnc2)[C@H]2OCCC[C@H]21 | 2.58 |
| Cc1nnc([C@@H]2CC[C@@H]3[C@@H](CCN3CC3CCOCC3)O2)o1 | -13.7 |
| Cc1ccccc1C(=O)NCc1ccc(N2CCNC(=O)C2)cc1 | 15.1 |
| COCCN(C)C(C(=O)O)c1ccc(F)c(Cl)c1 (stereo not given) | 40.3 |
| CC(C)CNC(=O)[C@H]1C[C@H]2CN(C(=O)NCC3CCCCC3)C[C@@H]1O2 | -41.9 |
| O=C(CCn1c(=O)oc2ccccc21)NCC(O)c1ccc(F)c(F)c1 (stereo not given) | -12.5 |
| CCS(=O)(=O)CCN1CCCC1c1noc(C)n1 (stereo not given) | 16.8 |
| Cc1cc(CNC2(CO)CCOCC2)ccc1Br | 18.6 |
| CCCn1nc2c(cc1=O)CN(CCS(C)(=O)=O)CC2 | 70.1 |
| O=C(N[C@@H]1CCC[C@@H](N2CCCC2)[C@@H]1O)c1cc2ccccc2[nH]1 | 48.4 |
| Cc1cc(C(=O)N2CCOC(c3nc(C)n[nH]3)C2)[nH]n1 (stereo not given) | 28.5 |
| CC(C)CN1C[C@@H](C(=O)O)C[C@@H](C(=O)NCc2ccncc2)C1 | 2.79 |
| CN1C[C@H]2N(c3ncccn3)CCC[C@@]2(C(=O)NCC2CC2)C1 | 67.5 |
| CN(C1CCCN(c2ccccn2)C1)S(=O)(=O)N1CCOCC1 (stereo not given) | 17.85 |
| c1cnc(N2CCO[C@H]3CN(Cc4csnn4)C[C@H]32)nc1 | 42.7 |
| O=C(c1cnn2c1OCCC2)N1CCC(Cc2ccccc2)CC1 | 13.6 |
| Cc1ccc2c(c1)[C@@H](CC(=O)N1CCOCC1)CCO2 | 14.5 |

| SMILES | INHIBITION [%] |
| --- | --- |
| Clc1ccc(-c2nc(CN3CCCC3Cn3cncn3)co2)cc1 (stereo not given) | -24.2 |
| COCCNc1nc2c(c(NCCc3cccs3)n1)CCNCC2 | 28 |
| CCS(=O)(=O)NCCCNCc1c(C)nn(C)c1N(C)C | 23.25 |
| Cc1cnn(CC(C)NCc2nc(-c3ccsc3)oc2C)c1 (stereo not given) | -7.31 |
| CCOc1cc(/C=C/c2ncc(C(=O)O)s2)ccc1O | -6.62 |
| O=C(c1ccco1)N(CC(F)(F)F)C1CCCOC1 (stereo not given) | 9.16 |
| COCCn1ccc(NC(=O)CNC(=O)CC(C)(C)C)n1 | 34.9 |
| O=C(c1nc(Cc2c[nH]c3ccccc23)no1)N1CCCCC1 | 55.4 |
| CC(C)N(Cc1ccccn1)C(=O)CCC(=O)c1ccccc1 | 34.1 |
| CSc1[nH]c(=O)c(C(=O)N2CCCC2c2cccs2)cc1C#N (stereo not given) | 53.3 |
| CC(C)CCC(=O)N1CCCC1c1nnc2n1CCCCC2 (stereo not given) | 26.9 |
| Cc1cnn(CC2CCCCN2C(=O)c2nccnc2N)c1 (stereo not given) | -19.9 |
| CS(=O)(=O)CCCSCc1cc(F)cc(Br)c1 | 31.2 |
| N#Cc1cccc(N2CC3(CCN(C(=O)C4CC=CC4)C3)CC2=O)c1 (stereo not given) | 13.6 |
| Cc1cn2c(=O)c(-c3ccnc(N[C@@H]4CCOC4)n3)cnc2s1 | 17.4 |
| CC(C)c1n[nH]c(C2CN(CCc3cccs3)CCO2)n1 (stereo not given) | -21.9 |
| O=C(NC1CCC1)c1c2c(N3CCCC3)ncnc2n2ccccc12 | 46.2 |
| CC(=O)N1CCc2c(nc(N(C)C)nc2N(C)CCC2CCCCO2)C1 (stereo not given) | -10.4 |
| CCn1c(Cn2cncn2)nnc1C1CCN(Cc2cccnc2)CC1 | -50.8 |
| N[C@H]1CN(CCOc2ccc(F)cc2)C[C@@H]1C1CC1 | 27.6 |
| COCC(=O)Nc1ccc(-c2noc([C@@H]3CCCN3C(C)C)n2)cn1 | 35.8 |
| Cc1csc(N2CCN(CC(=O)Nc3ccncc3)CC2C)n1 (stereo not given) | 71.75 |

| SMILES | INHIBITION [%] |
| --- | --- |
| O=C(CCCOc1ccccc1F)NCCCC(=O)Nc1cn[nH]c1 | 51.7 |
| COCCN(Cc1ccccn1)C(=O)CC1OCCc2ccsc21 (stereo not given) | 58.2 |
| CCSc1ccc(C(=O)N2CC[C@](O)(CC)[C@H](O)C2)s1 | 53.9 |
| CCc1nc(C2CCCN2Cc2nc3ccccc3o2)no1 (stereo not given) | 20.2 |
| CN(Cc1ccncc1)C(=O)NC1CCS(=O)(=O)C1 (stereo not given) | -4.12 |
| CC(C)[C@H]1CN(Cc2c[nH]cn2)C[C@@H]1NC(=O)CC1CCC1 | 57.3 |
| CC1(C)O[C@@](C)([C@H]2CC3(CCN(c4ncccn4)CC3)CO2)CC[C@@H]1O | 32.7 |
| CNC(=O)C1Cn2ccnc2C2(CCN(Cc3cccnc3)CC2)O1 (stereo not given) | 43.2 |
| CNCc1cnc(Nc2ccccc2)nc1 | 39.9 |
| CC(O)CN1CCC(CN(C)Cc2cccc(C(=O)N(C)C)c2)CC1 (stereo not given) | 21.5 |
| c1cnc(N2CCCC(c3csc(Nc4cnccn4)n3)C2)nc1 (stereo not given) | 61.3 |
| CCn1ncc2c1CCCC2NCc1ccc2c(c1)CCO2 (stereo not given) | 5.03 |
| CCNC(=O)c1sccc1N(C)S(=O)(=O)c1ccc(Cl)cc1 | 26.7 |
| CNC(=O)C1CCCN(C(=O)c2ccccc2-n2cc(CN)cn2)C1 (stereo not given) | 1.62 |
| O=c1c(Cc2ccccc2)c(O)ccn1Cc1ccco1 | 34 |
| F[C@@H]1CN(CC2CCCCC2)C[C@@H]1OCc1nc2ccccc2o1 | 29.8 |
| CCCNc1ncc(CN2CCOC(Cc3cccc(F)c3)C2)cn1 (stereo not given) | -45 |
| CNC(=O)[C@@H]1C[C@H]2CN(Cc3ccco3)C[C@H]2N1C | -5.1 |
| CCc1nc(C)sc1CNC1CCN(Cc2ccccc2)C1 (stereo not given) | 51.1 |
| Cc1cccc(N2CCN(C(=O)Cc3ccccc3O)C(C)C2)n1 (stereo not given) | 6.83 |
| CCS(=O)(=O)N(C)C1CCN(C(=O)c2ccc(C)c(C)c2)CC1 | 27.7 |
| c1ccc(-n2cncn2)c(CNCCn2cccn2)c1 | -14.2 |

| SMILES | INHIBITION [%] |
| --- | --- |
| CCc1nc(CN(C(C)=O)C2CCN(Cc3ccccc3F)C2)no1 (stereo not given) | -11.4 |
| Cc1nc(C)n(CC2CCCCN2CC(=O)Nc2cc(C)on2)n1 (stereo not given) | 15.5 |
| Cc1ccccc1C1CCCN1C(=O)CN1CC2(CCNCC2)OC1=O (stereo not given) | 50.1 |
| Cc1noc(C)c1CC(=O)NCCN1CCN(S(C)(=O)=O)CC1 | -47.8 |
| CCCn1ncc(CN2CCCC(C(=O)c3ccc(SC)cc3)C2)c1C (stereo not given) | 83.9 |
| Cc1ccc(F)cc1S(=O)(=O)NCc1[nH]ncc1Br | 1.62 |
| O=S(=O)(c1ccc(Cl)s1)N1CCCC(c2ncc[nH]2)C1 (stereo not given) | 50.4 |
| CS(=O)(=O)NCC1CCCN(C(=O)Nc2ccccc2F)C1 (stereo not given) | 4.1 |
| Cc1ccccc1C(C(=O)N(C)CCc1cnn(C)c1)N(C)C (stereo not given) | 31.7 |
| Cc1cc(N(C)Cc2ncc[nH]2)nc(-c2cccnc2)n1 | -18.5 |
| Cc1ccccc1N1CC2(CCN(Cc3nccn3C)C2)CC1=O (stereo not given) | 25.2 |
| Cc1cccc(C2CCCN(S(=O)(=O)c3cccnc3)C2)n1 (stereo not given) | 19.36 |
| COc1cccc(OC)c1C(C(=O)O)N(C)Cc1c(C)n[nH]c1C (stereo not given) | 53.3 |
| CC(C)n1nc2c(cc1=O)CN(CCOc1cccc(C#N)c1)CC2 | 23.1 |
| CCc1nc(CCNS(=O)(=O)c2cccc(C(=O)N(C)CC)c2)cs1 | 55.4 |
| COc1c(C)cnc(CSc2nnc(C)s2)c1C | -40.3 |
| Cn1cc(N2C[C@@H]3CN(Cc4ccccn4)C[C@@H]3C2=O)cn1 | 34.9 |
| O=C(c1ccnnc1)N1C[C@H](OCc2ccccn2)[C@H]2COC[C@H]21 | 5.67 |
| CN(c1nc(Cn2cc(Br)ccc2=O)cs1)C1CC1 | 0 |
| Cc1ccnc(OCC(=O)N2CCC(C(N)=O)CC2)n1 | 26.4 |
| CCOc1ccc(Cl)cc1CCNC(=O)Cn1ccccc1=O | -47 |
| Fc1ccccc1OCCc1cc(C2CNCCO2)n[nH]1 (stereo not given) | 32.8 |

| SMILES | INHIBITION [%] |
| --- | --- |
| CCc1nc2c(s1)C(N(C)C(C)=O)CCC2 (stereo not given) | 6.33 |
| CCc1ccc(C2CCCN2C(=O)CNC(=O)CCC(C)C)o1 (stereo not given) | 64.8 |
| CCC(C)C(=O)NCc1cccc(OCCN(C)C2CCOCC2)c1 (stereo not given) | 39.5 |
| Cc1nc(C)n(C2CCCN(C(=O)c3ccc4nccn4c3)C2)n1 (stereo not given) | 20.8 |
| CC(C)(C)OC(=O)NC1CCCN(Cc2cccs2)C1 (stereo not given) | 16.5 |
| Cc1ccccc1CC(C)(C)NC(=O)COc1cccc(C(N)=O)c1 | 38 |
| CCCc1ccc(S(=O)(=O)NC2(CC(N)=O)CCC2)cc1 | 51.3 |
| c1ccc(CNc2cc(C3CCCNC3)ccn2)nc1 (stereo not given) | 7.775 |
| CC(=O)N(CCc1nc(-c2cc(C(N)=O)co2)cs1)C(C)C | -49.3 |
| CCc1cc(CNC(=O)N2CCN(c3nc(C)c(C)s3)CC2)on1 | 32.4 |
| Cc1ccc(Cn2cc(C)c(N)n2)cc1 | 8.53 |
| COC(=O)c1ccc(N2CCN(C(=O)c3cnccn3)C(C)C2)cc1 (stereo not given) | -23.8 |
| O=C(c1ccncc1)N1CC[C@@H]2CN(C3CCOCC3)CCO[C@@H]2C1 | 23.1 |
| CC(C)c1nc(CN(C)C(=O)CCNC(=O)c2ccccc2F)no1 | 12.4 |
| COCc1cccc(C(=O)N2CCCC2)c1 | 1.98 |
| NC(=O)c1cc2c(nc1Oc1cccc(CN3CCCC3)c1F)CCC2 | 62.1 |
| CCOC(=O)N1CCN(c2nc(N)c3ccccc3n2)CC1 | -90.8 |
| COCC1CN(S(=O)(=O)c2cccc(F)c2)Cc2nccn2C1 (stereo not given) | 41.2 |
| O=C(c1ccc(O)nc1)N1Cc2ccccc2OC2(CCOCC2)C1 | 25.6 |
| CCOc1ncccc1NC(=O)Nc1c(C)nn(C(C)C)c1C | 56.8 |
| CCCn1cc(S(=O)(=O)N[C@H]2CN(CCO)C[C@@H]2C2CC2)cn1 | 92.1 |
| Cc1cc(C(=O)O)c2c(Br)cccc2n1 | 8.7 |
